Consider 66 molecules from PubChem BioAssay AID686978 (National Center for Advancing Translational Sciences (NCATS), 2013).

In all, about 420,000 compounds went through this assay and about 64,000 (15%) were called active. Another 27% or so got no clear call; they are omitted. Only a sample is shown. Unmarked numbers belong to inactive results. Calls come from the whole dose curve; as a rule, active = well fitted inhibition curve with a large enough effect; inconclusive = small, poorly fitted or top-dose-only effect; inactive = flat fitted curve, though single readings scatter.
% is set by controls: 0 for no effect and ±100 for the full control effect; potency is the fitted concentration of half-maximal effect.

This assay is described as follows: qHTS for Inhibitors of human tyrosyl-DNA phosphodiesterase 1 (TDP1): qHTS in cells in absence of CPT. Note: nearly all actives have a fitted effect of over 55% in size. The conditions noted are these: DT40 Tdp1-/- hTDP1 cells, no CPT, ATP luminescence, 48 h; activity change, negative = growth inhibition: at 46.2 µM (top of the series). An outline of the steps: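 Chicken DT40 Tdp1-/- cells stably complemented with human TDP1 were seeded at 400 cells/well with DMSO in place of 20 nM camptothecin. After compound pinning, cells grew at least 48 hr at 37 °C; viability read by CellTiter-Glo luminescence.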
For orientation: Quantitative high-throughput screening tests each substance at several concentrations.
For `CC1(C)OC(=O)C(=CNC(CO)C(=O)O)C(=O)O1` (stereo unspecified), the “activity change, negative = growth inhibition” value was -11.9%. On to `O=C(Cc1ccccc1)NNC1CC(=O)N(c2ccc(Br)cc2)C1=O` (stereo unspecified), for which the “activity change, negative = growth inhibition” value was -2.99%. Regarding `CN1CCN(S(=O)(=O)c2cccc(C(=O)O)c2)CC1`, the “activity change, negative = growth inhibition” value was -4.32%. For `COCCNC(=O)c1snc2ccc(Cl)cc12`, the “activity change, negative = growth inhibition” value is -21.8%. Turning to `COc1ccc(C(C)C)cc1S(=O)(=O)Nc1ncn[nH]1`, the “activity change, negative = growth inhibition” value was 6.42%. As for `Cc1ccccc1N(C(=O)CNC(=O)c1cccs1)C(C(=O)NC1CCCC1)c1ccncc1` (stereo unspecified), the “activity change, negative = growth inhibition” value was -4.76%. In the case of `CCc1nnc(NC(=O)c2ccco2)s1`, the “activity change, negative = growth inhibition” value is 5.95%. Take `CCCC(=O)Nc1cc2nn(-c3ccccc3)nc2cc1C`: the “activity change, negative = growth inhibition” value was -21%. Turning to `CCCn1c(=O)c2ccccc2n2c(SCC(=O)/C(C#N)=C(\C)N)nnc12`, the “activity change, negative = growth inhibition” value was -25.6%.

As to `CCOC(=O)C1CCN(C(=O)CN2C(=O)c3cccnc3Oc3ccc(C)cc32)CC1`, the “activity change, negative = growth inhibition” value is 10.2%. On to `CC(C)Oc1c(Br)cc(Br)cc1/C=N/NC(N)=S`, for which the Potency was 5.8 µM (active). Consider `COCCN(CCOC)S(=O)(=O)c1ccc(/C(O)=C(\C#N)c2nc3ccccc3[nH]2)cc1`, for which the “activity change, negative = growth inhibition” value was -28%. With `Cc1cn([C@H]2C[C@H](O)[C@@H](CNC(=O)[C@H](N)Cc3cccnc3)O2)c(=O)[nH]c1=O`, the “activity change, negative = growth inhibition” value was 2.17%. On to `Cc1noc(C)c1/C=N/Nc1ccc2ccccc2n1`, for which the “activity change, negative = growth inhibition” value was 7.72%.

Consider `COc1ccc(C(C)=O)cc1CN1C(=O)NC2(CCCCC2C)C1=O` (stereo unspecified), for which the “activity change, negative = growth inhibition” value was 2.75%. As for `Cc1cc(C)c(OCC(=O)N/N=C/c2ccco2)c(C)c1`, the Potency is 16.4 µM (active). Take `Cc1nc2sc(C(=O)c3ccccc3)c(N)c2c2c1CCCC2`: the Potency was 20.6 µM (active). In the case of `N#CCCN(C(=O)COC(=O)C1CCN(c2ccc(C(F)(F)F)cn2)CC1)c1ccc(F)cc1`, the “activity change, negative = growth inhibition” value was -13.5%. For `O=C(Nc1ncc2c(n1)CC(c1ccco1)CC2=O)c1ccc(Cl)cc1` (stereo unspecified), the “activity change, negative = growth inhibition” value is -25.7%.

Turning to `COc1cccc(C(=O)Nc2c3c(nn2-c2cccc(C)c2C)CS(=O)(=O)C3)c1OC`, the Potency was 15.8 µM (active).

In the case of `CCOC(=O)C1=NNC2(c3ccc(Cl)cc3)C(=O)N(c3cc(C)cc(C)c3)C(=O)C12` (stereo unspecified), the “activity change, negative = growth inhibition” value is -6.76%.

Regarding `O=C(c1cn(-c2ccccc2)nc1-c1cc2ccccc2oc1=O)N1CCOCC1`, the “activity change, negative = growth inhibition” value is -18.8%. Regarding `Cc1ccc(OC(=O)CSc2nnc(-c3cccs3)o2)cc1`, the “activity change, negative = growth inhibition” value is 2.81%. `Cc1[nH]c2ccccc2c1SCC(=O)Nc1nccs1`: the “activity change, negative = growth inhibition” value is -6.86%.

`Oc1ccccc1/C=N/n1c(-c2cccs2)n[nH]c1=S`: the “activity change, negative = growth inhibition” value was -9.3%. As for `CCC(=O)Nc1nnc(S(=O)(=O)N(CC(C)C)c2ccccc2)s1`, the Potency entry is “inactive”. On the same count and under the same terms, as for `O=C(Nc1ncc([N+](=O)[O-])s1)C1COc2ccccc2O1` (stereo unspecified), the figure is 18.4 µM (active). For `O=C(COc1coc(CN2CCN(c3ccccc3)CC2)cc1=O)N1CCc2ccccc21`, the “activity change, negative = growth inhibition” value is -17.8%. Still for that read-out and setting: as for `COc1cc(/C=C/c2ccc(/C=C/c3cc(OC)c(OC)c(OC)c3)cc2)cc(OC)c1OC`, the figure is -25.1%. As to `COc1ccc(CN2CCN(Cc3ccc(OC)c(OC)c3OC)CC2)cc1`, the “activity change, negative = growth inhibition” value was -19.3%. Turning to `O=C(CSc1nnc(-c2ccccc2)o1)N1CCOCC1`, the “activity change, negative = growth inhibition” value was -12.2%. Same read-out and setting: as for `O=C(COC(=O)CN1C(=O)C2CCCCC2C1=O)Nc1ccc(F)c(F)c1F` (stereo unspecified), the figure is 10.7%. For `CSCCC(NC(N)=O)C(=O)N(C)CC(=O)Nc1ccc(C)cc1` (stereo unspecified), the “activity change, negative = growth inhibition” value was -6.89%. In the case of `O=C(Cc1ccccc1)NNS(=O)(=O)c1ccc([N+](=O)[O-])cc1`, the “activity change, negative = growth inhibition” value is -20.9%.

With `COc1ccc(CNC(=O)C2CCN(C(=O)c3ccccc3)CC2)cc1`, the “activity change, negative = growth inhibition” value was 11.3%.

Take `CCCC(CCC(=O)OC)(C(=O)OCC)c1csc(N)n1` (stereo unspecified): the “activity change, negative = growth inhibition” value is -2.44%.

On to `Cc1cc(C)c(C2C3=C(Nc4c2c(C)nn4-c2ccccn2)c2ccccc2C3=O)c(C)c1` (stereo unspecified), for which the Potency is 8.2 µM (active).

For the molecule `O=C(NN1C(=O)C2CCCCC2C1=O)c1ccco1` (stereo unspecified), the “activity change, negative = growth inhibition” value was 8.23%. As to `O=C(Cn1cnc2c(nnn2-c2ccccc2)c1=O)N1CCC(Cc2ccccc2)CC1`, the Potency was 20.6 µM (active).

As to `OC(CNC1CCCC1)COc1ccc(F)cc1` (stereo unspecified), the “activity change, negative = growth inhibition” value is -3.38%. `CCOc1ccc(CCNC(=O)COC(=O)C2CCN(S(=O)(=O)c3ccccc3)CC2)cc1OCC`: the “activity change, negative = growth inhibition” value is -10.6%. `C[C@H]1CN([C@@H](C)CO)S(=O)(=O)c2ccc(Br)cc2O[C@H]1CN(C)C(=O)c1cnccn1`: the “activity change, negative = growth inhibition” value was -0.338%. As for `COc1ccc(N2CCN(S(=O)(=O)c3ccc4c(c3)N(C(C)=O)CCO4)CC2)cc1`, the “activity change, negative = growth inhibition” value is -8.63%. On the same count and under the same terms, as for `O=C(NC1CCCCC1)c1ccc(CNc2c(N3CCOCC3)c(=O)c2=O)cc1`, the figure is -6.18%; as for `O=C(N/N=C/c1cccc(O)c1)c1cc2c(ccc3ccccc32)o1`, -11.2%. Regarding `CN1CCN(CC(=O)Nc2cccc([N+](=O)[O-])c2)CC1`, the “activity change, negative = growth inhibition” value was -6.25%. As to `COc1ccccc1C(CNC(=O)c1cccc(NS(=O)(=O)c2ccc(Br)cc2)c1)N(C)C` (stereo unspecified), the Potency was 18.4 µM (active).

Regarding `CCCC(=O)OCC(=O)Nc1cc(Cl)ccc1[N+](=O)[O-]`, the “activity change, negative = growth inhibition” value is -14%. Consider `O=C(NCC(c1ccc(Cl)cc1)N1CCOCC1)c1ccccc1F` (stereo unspecified), for which the Potency was 13 µM (active).

For the molecule `Cc1cccc(NC(=O)N2CCCCCC2)c1C`, the “activity change, negative = growth inhibition” value is 17.4%.

For the molecule `CC12CCCCC1=CC(=O)CC2` (stereo unspecified), the “activity change, negative = growth inhibition” value is -2.63%. On the same count and under the same terms, as for `Cc1ccccc1Cn1c(=O)[nH]c2ccccc21`, the figure is -22.8%; as for `Cc1cccc(NC(=O)/C(=C\c2ccco2)NC(=O)c2ccccc2)c1`, 5.21%; as for `CCCC(C)C(=O)OCC(=O)Nc1c(Br)cc(C)cc1Br` (stereo unspecified), 5.92%. In the case of `CCn1ccnc1CN(C)C(=O)c1cc(COc2ccc(Cl)cc2OC)on1`, the “activity change, negative = growth inhibition” value was -27%.

Turning to `CCN(CC)CCn1c2c(c(SCC(=O)Nc3nc4ccccc4s3)nc1=O)CCCC2`, the “activity change, negative = growth inhibition” value was -54.2%.

With `Cc1ccc(-n2nc(-c3ccco3)cc2C(=O)NCc2cccnc2)cc1`, the Potency is 18.4 µM (active). Regarding `CCN(C(=O)Nc1cccc2ccccc12)c1ccccc1`, the Potency is 20.6 µM (active). For `CCOC(=O)N1CCN(S(=O)(=O)c2cc3c(cc2C)NC(=O)CO3)CC1`, the “activity change, negative = growth inhibition” value was -22.2%. On to `CCS(=O)(=O)Nc1cc(C(=O)OC)ccc1C(=O)OC`, for which the “activity change, negative = growth inhibition” value is -15.2%. Turning to `CCCCN(C(=O)C(CCSC)N1C(=O)c2ccccc2C1=O)c1c(N)n(CCC)c(=O)[nH]c1=O` (stereo unspecified), the “activity change, negative = growth inhibition” value was 19%.

For `O=C(CSc1c2c(nc3ccc(Cl)cc13)CCCC2)NCc1ccco1`, the Potency is 18.4 µM (active). On to `CS(=O)(=O)N1CCC2(CC1)CN(Cc1ccccc1)C2`, for which the “activity change, negative = growth inhibition” value was 3.71%.

Consider `COc1cccc(OC)c1C(=O)Nc1ccc(N2CCCCC2)cc1`, for which the “activity change, negative = growth inhibition” value was -2.14%. The same measure, in the same setting: as for `COc1ccc2c(CC(=O)N3CCc4cc(OC)c(OC)cc4C3)coc2c1`, the figure is -3.86%; as for `Nc1nc(SCC(=O)Nc2ccc(Cl)c([N+](=O)[O-])c2)n[nH]1`, -8.59%.
